# Data published in PubChem BioAssay AID651710 (Broad Institute, 2012).
# Screen size: about 360,000 compounds; about 1,600 (0.44%) were called active. The list comes from a sample in which actives are over-represented; it also holds similar structures and randomly drawn compounds. Values without a mark were called inactive.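 How the source made its calls: active means every replicate showing at least 50% inhibition; inconclusive means mean inhibition at least 50% but not in every replicate; inactive means the rest.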
# Molecular target: DNA repair protein RAD52 homolog (Homo sapiens) (UniProt P43351)
# Sequence (P43351 whole entry, looked up): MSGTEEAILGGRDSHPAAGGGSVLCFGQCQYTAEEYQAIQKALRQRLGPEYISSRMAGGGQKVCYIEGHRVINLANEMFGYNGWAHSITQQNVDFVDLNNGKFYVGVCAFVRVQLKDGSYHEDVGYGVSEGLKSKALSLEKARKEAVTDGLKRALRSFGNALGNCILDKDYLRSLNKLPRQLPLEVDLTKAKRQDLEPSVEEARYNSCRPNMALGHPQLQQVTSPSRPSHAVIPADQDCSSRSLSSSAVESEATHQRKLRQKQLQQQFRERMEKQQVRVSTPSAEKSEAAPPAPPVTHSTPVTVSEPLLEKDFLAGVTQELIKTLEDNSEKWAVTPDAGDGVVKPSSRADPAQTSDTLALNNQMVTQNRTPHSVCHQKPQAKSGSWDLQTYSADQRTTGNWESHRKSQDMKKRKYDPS
# Test: blockers of RAD52 strand annealing activity – biochemical, FRET, single point, set 2, primary screen (AID 651710)
# Conditions: recombinant RAD52 DNA annealing, FRET fluorescence; at 18.7 µM; hits give high values
row,Structure (SMILES),inhibition
1,O=C(Nc1ccccc1)[C@@H]1[C@@H](CO)[C@@H]2Cn3c(cccc3=O)[C@@H]2N1C(=O)C1CC1,2.14%
2,COc1ccccc1C(=O)Nc1ccc2c(c1)C(=O)N(C)C[C@@H](OC)[C@@H](C)CN(CC1CC1)[C@@H](C)CO2,14.3%
3,COc1ccc2c3c([nH]c2c1)[C@H](CO)N(C(=O)c1ccccc1)CC31CCN(S(=O)(=O)c2cccs2)CC1,2.57%
4,CN1CCN(CCCNC(=O)c2ccc(/C=C3\Oc4ccccc4N(Cc4ccc(Cl)cc4)C3=O)cc2)CC1,94.8% (active)
5,Cc1c(CCOC(=O)c2cc([N+](=O)[O-])ccc2Cl)sc[n+]1CCCCS(=O)(=O)[O-],-6.18%
6,CCCCCCCCCCOC(=O)Cn1c(COc2ccc(C)cc2)[n+](C)c2ccccc21,79.8% (active)
7,CC=Cc1ccc2n(c1=O)C[C@@H]1[C@@H](CO)[C@H](C(=O)NCCCN3CCOCC3)[C@H]2N1Cc1cocn1 (mixture of isomers),-8.14%
8,CC1=NNC(=O)C1CCC(=O)N/N=C\c1ccc(Cl)c(Cl)c1 (stereo not given),-0.875%
9,CN1CCN(c2nc(Nc3ccc(O)cc3)nc3ccccc23)CC1,72.4% (active)
10,O=C(C[C@@H]1CC[C@H]2[C@@H](COC[C@H](O)CN2S(=O)(=O)c2ccccc2)O1)NCCN1CCCC1,8.64%
11,C[C@@H](O)C#Cc1ccc([C@H]2[C@@H](CO)N3CCCCN(CC4CC4)C[C@@H]23)cc1,-24.5%
12,CO[C@H]1CN(C)C(=O)c2ccc(NC(=O)Nc3ccccc3)cc2OC[C@@H](C)N(C(=O)CC2CC2)C[C@@H]1C,7.81%
13,N#Cc1ccc(-c2ccc([C@@H]3[C@H]4CNC[C@@H]3N4Cc3cc(F)ccc3F)cc2)cc1,69% (active)
14,COc1ccccc1C#Cc1cnc2c(c1)C(=O)N([C@@H](C)CO)C[C@@H](C)[C@H](CN(C)C(=O)CN(C)C)O2,42.2%
15,COc1ccc(NC(=O)N(C)C[C@H]2Oc3ccc(NS(=O)(=O)c4ccc(F)cc4)cc3C(=O)N([C@@H](C)CO)C[C@@H]2C)cc1,15.8%
16,COc1ccc(NC(=O)N(C)C[C@@H]2Oc3c(NS(C)(=O)=O)cccc3C(=O)N([C@H](C)CO)C[C@H]2C)cc1,1.83%
17,COc1ccc(NC(=S)SC)cc1OC,-5.52%
18,C[C@@H]1CCCCO[C@H](CN(C)Cc2ccccc2)[C@H](C)CN([C@@H](C)CO)C(=O)c2cc(NS(=O)(=O)c3ccccc3)ccc2O1,7.51%
19,Cc1ccc(S(=O)(=O)N2C[C@H](O)COC[C@@H]3O[C@@H](CC(=O)NCC4CCCCC4)CC[C@H]32)cc1,37.6%
20,COc1ccc(CN(C)C[C@H]2OCCCC[C@H](C)Oc3ccc(NC(=O)c4ccccc4)cc3C(=O)N([C@@H](C)CO)C[C@@H]2C)cc1,28.1%
21,O=C(Nc1ccccc1F)N[C@@H]1CC[C@H](CC(=O)N2CCCCC2)O[C@H]1CO,-11.7%
22,C[C@@H]1CN([C@H](C)CO)C(=O)c2cccc(NC(=O)C3CCOCC3)c2O[C@H]1CN(C)S(=O)(=O)c1ccc(Cl)cc1,-3.65%
23,C[C@@H]1CCCCO[C@H](CN(C)S(=O)(=O)c2cccs2)[C@H](C)CN([C@@H](C)CO)C(=O)c2cc(NS(=O)(=O)c3cccs3)ccc2O1,-2.6%
24,CN1c2ccc(-c3ccc(C#N)cc3)cc2[C@@H]2[C@@H](CCN2S(=O)(=O)c2cccc(F)c2)[C@@H]1CO,8.85%

row,Structure (SMILES),inhibition
1,C[C@H](CO)N1C[C@H](C)[C@H](CN(C)C(=O)Nc2ccc3c(c2)OCO3)Oc2ccc(NC(=O)Nc3ccccc3)cc2CC1=O,-4.77%
2,CC(=O)Nc1ccc(CNc2nc(NCCN(C)C)nc3cc(-c4ccccc4)sc23)cc1,98.5% (active)
3,O=C(NC[C@H]1CC[C@H]2[C@H](CN2Cc2cccc(Cl)c2)O1)C1CC1,-6.18%
4,CC(=O)Nc1cc(-c2ccc(N3CCN(C)CC3)cc2)cn2c(-c3cccc(C(=O)N(C)C)c3)cnc12,79.7% (active)
5,O=S(=O)(c1ccccc1)N1CCCCN2[C@H](C1)[C@H](c1ccc(-c3ccccc3)cc1)[C@@H]2CO,-26.6%
6,C[C@H]1CN([C@@H](C)CO)C(=O)Cc2cc(NS(=O)(=O)c3ccc(Cl)cc3)ccc2O[C@@H]1CN(C)S(=O)(=O)c1ccccc1,0.925%
7,Cn1c(=O)n(C)c2cc(C(=O)Nc3ccc(Br)cc3)ccc21,-11.5%
8,CO[C@H]1CN(C)C(=O)c2ccc(NC(=O)Nc3ccc(F)cc3)cc2OC[C@@H](C)NC[C@H]1C,-5.12%
9,CCN(CC)CCN(C(=O)c1ccc(N2C(=O)CCC2=O)cc1)c1nc2cc3c(cc2s1)OCO3,40.8%
10,CCCC(=O)Nc1ccc2c(c1)C(=O)N(C)C[C@H](OC)[C@@H](C)CN[C@H](C)CO2,-5.47%
11,CCN(CC)CCNC(=O)c1ccc(NC(=O)c2c(F)cccc2Cl)cc1,-8.76%
12,CN(CC1CCCO1)S(=O)(=O)c1ccc(C(=O)Nc2ccc([N+](=O)[O-])cc2)cc1 (stereo not given),-8.13%
13,O=C(C[C@H]1CC[C@@H](NC(=O)c2ccc(F)cc2)[C@@H](CO)O1)NCc1ccncn1,-0.457%
14,CN(C)C(=O)c1cccc(-c2ccccc2[C@@H]2[C@@H](CO)N(C(=O)C3CCCCC3)[C@H]2C#N)c1,6.38%
15,N#Cc1cccc(-c2ccc(C3[C@H]4CNC[C@@H]3N4Cc3cncnc3)cc2)c1 (stereo not given in full),-10.4%
16,CN1CCC(CN)(N2CCN(c3ccccc3)CC2)CC1,83.9% (active)
17,O=C(C[C@H]1CC[C@H](NC(=O)Nc2ccccc2F)[C@@H](CO)O1)NCc1ccccc1,-8.56%
18,Cc1cc(N2CCOCC2)nc2ccc(NC(=S)N3CCN(Cc4ccccc4)CC3)cc12,-21.2%
19,CCN(CC)CCCNC(=O)c1cc2c(=O)[nH]c3ccc(C)cc3c2s1,54.3% (active)
20,CO[C@@H]1CN(C)C(=O)c2cc(NS(=O)(=O)c3cn(C)cn3)ccc2OC[C@@H](C)N(CCC(F)(F)F)C[C@H]1C,7.94%
21,COCC#Cc1ccc2c(c1)O[C@@H](CN(C)C(=O)Nc1ccccc1F)[C@H](C)CN([C@H](C)CO)S2(=O)=O,11.1%
22,Cc1cccc(C(=O)OC(C)CN2CCN(C)CC2)c1 (stereo not given),-5.75%
23,CCc1c(C)nc2c(-c3ccccc3)c(C)nn2c1Nc1ccc(NC(C)=O)cc1,-12.3%
24,CCC(=O)Nc1ccc2c(c1)C(=O)N(C)[C@@H]1CC[C@@H](CC(=O)NCCc3ccccc3)O[C@H]1CO2,-0.75%

row,Structure (SMILES),inhibition
1,COc1ccc(NC(=O)C2Cc3c(-c4cccc(NC(C)=O)c4)ccnc3O2)cc1OC (stereo not given),-0.756%
2,CO[C@H](CN(C)S(=O)(=O)c1ccc(C)cc1)[C@@H](C)CN(Cc1ccccc1Cl)[C@@H](C)CO,-2.08%
3,COc1ccc(-c2nn(-c3ccccc3)cc2/C=C\C(=O)N2CCOCC2)cc1[N+](=O)[O-],-18.6%
4,Cc1ccc(COc2ccc(C(=O)NN)cc2)cc1,-18.7%
5,O=C(NCCN1CCOCC1)c1cccc(S(=O)(=O)Nc2ccc(F)cc2)c1,2.89%
6,Cc1cc(C)n(-c2nnc(N3CCN(c4ccccc4)CC3)nn2)n1,-6.3%
7,COc1cccc(CNc2nc(NCc3cccs3)nc3ccsc23)c1,63.7% (active)
8,Cc1cccc(NC(=O)NC2(C)CCS(=O)(=O)C2)c1 (stereo not given),-1.1%
9,COc1ccc(-c2cn(CC[C@H]3CC[C@@H](NC(=O)CCN4CCCCC4)[C@H](CO)O3)nn2)cc1,-7.25%
10,Clc1ccccc1Nc1nc(NCc2cccs2)nc2ccsc12,-19.9%
11,Cc1cccc(NC(=S)NC23CN4CN(CN(C4)C2)C3)c1,82.8% (active)
12,CCN1CCN(CCNC(=O)c2ccc(/C=C3/Sc4ccccc4N(Cc4cccc(C)c4)C3=O)cc2)CC1,51.6% (active)
13,CCCN(C)C[C@H]1Oc2cc(C#CC3CCCC3)ccc2S(=O)(=O)N([C@H](C)CO)C[C@@H]1C,-63.3%
14,C[C@@H]1CN([C@@H](C)CO)C(=O)Cc2cc(NC(=O)CCCN(C)C)ccc2O[C@@H]1CN(C)Cc1ccc(-c2ccccc2)cc1,86.8% (active)
15,O=C(CCC(=O)Nc1ccccc1)N/N=C/c1ccccc1F,-7.35%
16,C[C@@H](NC(=O)C[C@H]1C[C@@H]2c3cc(NC(=O)c4ccc5c(c4)OCO5)ccc3O[C@@H]2[C@@H](CO)O1)c1ccccc1,8.57%
17,COc1ccc2sc(N(CCCN(C)C)C(=O)c3ccc(S(=O)(=O)N(C)C4CCCCC4)cc3)nc2c1,62.7% (active)
18,COc1ccc(NC(=O)Nc2cccc3c2O[C@H](CN(C)C(=O)Nc2ccc(F)cc2)[C@@H](C)CN([C@@H](C)CO)C3=O)cc1,-2.48%
19,Cc1cccc(-c2nc3ccc(C(=O)NCCN4CCN(C)CC4)cc3nc2-c2cccc(C)c2)c1,68% (active)
20,CN(C)CC(=O)N1[C@@H](C#N)[C@@H](c2ccccc2-c2ccccc2F)[C@@H]1CO,-4.36%
21,CC(=O)c1cccc(-c2cnc3c(NC=O)cc(-c4cccc(C(=O)N(C)C)c4)cn23)c1,-0.741%
22,COc1ccc(S(=O)(=O)Nc2ccc3c(c2)C(=O)N([C@H](C)CO)C[C@@H](C)[C@H](CN(C)Cc2ccccc2)O3)cc1,12.7%
